In PubChem BioAssay (NCATS):
Records with an inconclusive call do not appear. Values without a mark were called inactive. The source made the active and inactive calls. Calls follow the shape of the full dose curve.

Assay: Primary qHTS for inhibitors of SARS-S pseudo-typed particle cell entry (AID 1479145); also: nearly all actives have a fitted effect of over 45% in size
Conditions: SARS-S pseudotyped particle cell entry, luciferase reporter; series mostly up to 57.1 µM; activity change, negative = inhibition: at the top concentration
% is scaled to controls: 0 for no effect and ±100 for the full control effect.

Row | Compound | activity change, negative = inhibition | outcome
1 | C[N+]1(C)CCCC(OC(=O)C(O)(c2ccccc2)c2ccccc2)C1 (stereo unspecified) | -18.9% | –
2 | COc1ccc2cc1Oc1cc3c(cc1OC)CC[N+](C)(C)[C@H]3Cc1ccc(cc1)Oc1c(OC)c(OC)cc3c1[C@@H](C2)[N+](C)(C)CC3 | – | inactive
3 | O=C1c2c(O)cccc2Cc2cccc(O)c21 | -15.1% | –
4 | CC(=O)NS(=O)(=O)c1ccc(N)cc1 | -5.61% | –
5 | Nc1ccc(S(=O)(=O)Nc2ccc(Cl)nn2)cc1 | -16.5% | –
6 | CC(C)(O/N=C(\C(=O)N[C@@H]1C(=O)N2C(C(=O)[O-])=C(C[n+]3ccccc3)CS[C@H]12)c1csc(N)n1)C(=O)O | -9.42% [at 26.4 µM] | –
7 | CCCCCCCCCCCCCCCC(=O)OC(C)C | 3.68% | –
8 | CC(=O)SCC(CC(=O)c1ccc(C)cc1)C(=O)O (stereo unspecified) | – | inactive
9 | NC(=O)c1ccccc1O | – | inactive
10 | CC(=O)OCC(=O)[C@@]1(O)[C@H](C)C[C@H]2[C@@H]3CCC4=CC(=O)C=C[C@]4(C)[C@@]3(F)[C@@H](O)C[C@@]21C | – | inactive
11 | CC[N+](CC)(CCNC(=O)C(=O)NCC[N+](CC)(CC)Cc1ccccc1Cl)Cc1ccccc1Cl | -23.6% | –
12 | CC1(C)O[C@H]2CC(=O)OC[C@]23[C@H]2CC[C@@]4(C)[C@H](c5ccoc5)OC(=O)[C@H]5O[C@]54[C@]2(C)C(=O)C[C@@H]13 | – | inactive
13 | O=C(O)C(S)C(S)C(=O)O (stereo unspecified) | -15.7% | –
14 | Cn1nnc2c(C(N)=O)ncn2c1=O | -25.8% | –
15 | CC(C(=O)O)c1ccc2c(c1)[nH]c1ccc(Cl)cc12 (stereo unspecified) | – | inactive
16 | Clc1ccc2nsnc2c1NC1=NCCN1 | -18.3% | –
17 | COc1nccnc1NS(=O)(=O)c1ccc(N)cc1 | – | inactive
18 | COc1ccc(C(=O)CC(=O)c2ccc(C(C)(C)C)cc2)cc1 | -7.8% | –
19 | Cc1c(NC(=O)c2cccnc2)c(=O)n(-c2ccccc2)n1C | -10.6% | –

Row | Compound | activity change, negative = inhibition | outcome
20 | Cc1cc(NS(=O)(=O)c2ccc(N)cc2)nc(C)n1 | -4.45% | –
21 | NC[C@H]1O[C@H](O[C@H]2[C@H](O[C@@H]3O[C@H](CO)[C@@H](O)[C@H]3O)C(O)[C@H](N)C[C@@H]2N)[C@H](N)[C@@H](O)[C@@H]1O (stereo partly specified) | – | inactive [at 11.4 µM]
22 | Cc1cc(O)cc(C)c1Cl | – | inactive
23 | NCC(=O)CCC(=O)O | -16.8% | –
24 | Cc1cc(C)c(NC(=O)CN(CC(=O)O)CC(=O)O)c(C)c1Br | -10% | –
25 | Cc1cccn2c(=O)c(-c3nnn[nH]3)cnc12 | – | inactive [at 26.4 µM]
26 | Cc1cc2c(cc1CC(=O)c1sccc1S(=O)(=O)Nc1onc(C)c1Cl)OCO2 | – | inactive
27 | NS(=O)(=O)c1cc2c(cc1C(F)(F)F)NC(Cc1ccccc1)NS2(=O)=O (stereo unspecified) | – | inactive
28 | Cc1ncc([N+](=O)[O-])n1CC(C)O (stereo unspecified) | – | inactive [at 114 µM]
29 | CCC(C(=O)NC(=O)NC(C)=O)c1ccccc1 (stereo unspecified) | -24.7% | –
30 | Cc1c(F)c(N2CCNC(C)C2)cc2c1c(=O)c(C(=O)O)cn2C1CC1 (stereo unspecified) | -9.29% | –
31 | CC(C(=O)O)c1ccc(C(=O)c2ccccc2)s1 (stereo unspecified) | – | inactive
32 | Cc1cccc(C)c1NC(=O)CC12CCCN1CCC2 | -13% | –
33 | Cc1cc(O)c2c(O)c3c(O)cccc3cc2c1 | – | inactive
34 | N[C@@H](Cc1cc(I)c(Oc2ccc(O)c(I)c2)c(I)c1)C(=O)O | – | inactive
35 | CCCC(O)C(CC)CO (stereo unspecified) | 3.57% | –
36 | Nc1ccn(C[C@@H](CO)OCP(=O)(O)O)c(=O)n1 | – | inactive [at 0.573 µM]
37 | O=C(O)CNC(=O)c1ccccc1 | – | inactive
38 | Cc1oc(=O)oc1COC(=O)[C@@H]1N2C(=O)[C@@H](NC(=O)[C@H](N)c3ccccc3)[C@H]2SC1(C)C | -17.2% | –

Assay: Primary qHTS for Huh7 cytotoxicity: counterscreen for inhibitors of MERS-S pseudotyped particle cell entry (AID 1479147)
Conditions: cell viability read-out; series mostly up to 57.1 µM; activity change, negative = cytotoxicity: at the top concentration

Row | Compound | outcome | activity change, negative = cytotoxicity [%]
39 | C[N+]1(C)CCCC(OC(=O)C(O)(c2ccccc2)c2ccccc2)C1 (stereo unspecified) | inactive | –
40 | COc1ccc2cc1Oc1cc3c(cc1OC)CC[N+](C)(C)[C@H]3Cc1ccc(cc1)Oc1c(OC)c(OC)cc3c1[C@@H](C2)[N+](C)(C)CC3 | inactive | –
41 | O=C1c2c(O)cccc2Cc2cccc(O)c21 | – | 0.203
42 | CC(=O)NS(=O)(=O)c1ccc(N)cc1 | – | -10.6
43 | Nc1ccc(S(=O)(=O)Nc2ccc(Cl)nn2)cc1 | – | 0.519
44 | CC(C)(O/N=C(\C(=O)N[C@@H]1C(=O)N2C(C(=O)[O-])=C(C[n+]3ccccc3)CS[C@H]12)c1csc(N)n1)C(=O)O | inactive [at 26.4 µM] | –
45 | CCCCCCCCCCCCCCCC(=O)OC(C)C | inactive | –
46 | CC(=O)SCC(CC(=O)c1ccc(C)cc1)C(=O)O (stereo unspecified) | inactive | –
47 | NC(=O)c1ccccc1O | inactive | –
48 | CC(=O)OCC(=O)[C@@]1(O)[C@H](C)C[C@H]2[C@@H]3CCC4=CC(=O)C=C[C@]4(C)[C@@]3(F)[C@@H](O)C[C@@]21C | inactive | –
49 | CC[N+](CC)(CCNC(=O)C(=O)NCC[N+](CC)(CC)Cc1ccccc1Cl)Cc1ccccc1Cl | inactive | –
50 | CC1(C)O[C@H]2CC(=O)OC[C@]23[C@H]2CC[C@@]4(C)[C@H](c5ccoc5)OC(=O)[C@H]5O[C@]54[C@]2(C)C(=O)C[C@@H]13 | – | 0.337
51 | O=C(O)C(S)C(S)C(=O)O (stereo unspecified) | inactive | –
52 | Cn1nnc2c(C(N)=O)ncn2c1=O | inactive | –
53 | CC(C(=O)O)c1ccc2c(c1)[nH]c1ccc(Cl)cc12 (stereo unspecified) | inactive | –
54 | Clc1ccc2nsnc2c1NC1=NCCN1 | inactive | –
55 | COc1nccnc1NS(=O)(=O)c1ccc(N)cc1 | inactive | –
56 | COc1ccc(C(=O)CC(=O)c2ccc(C(C)(C)C)cc2)cc1 | – | 3.24
57 | Cc1c(NC(=O)c2cccnc2)c(=O)n(-c2ccccc2)n1C | inactive | –

Row | Compound | outcome | activity change, negative = cytotoxicity [%]
58 | Cc1cc(NS(=O)(=O)c2ccc(N)cc2)nc(C)n1 | – | -6.29
59 | NC[C@H]1O[C@H](O[C@H]2[C@H](O[C@@H]3O[C@H](CO)[C@@H](O)[C@H]3O)C(O)[C@H](N)C[C@@H]2N)[C@H](N)[C@@H](O)[C@@H]1O (stereo partly specified) | inactive [at 11.4 µM] | –
60 | Cc1cc(O)cc(C)c1Cl | inactive | –
61 | NCC(=O)CCC(=O)O | – | -3.55
62 | Cc1cc(C)c(NC(=O)CN(CC(=O)O)CC(=O)O)c(C)c1Br | – | 1.42
63 | Cc1cccn2c(=O)c(-c3nnn[nH]3)cnc12 | inactive [at 26.4 µM] | –
64 | Cc1cc2c(cc1CC(=O)c1sccc1S(=O)(=O)Nc1onc(C)c1Cl)OCO2 | inactive | –
65 | NS(=O)(=O)c1cc2c(cc1C(F)(F)F)NC(Cc1ccccc1)NS2(=O)=O (stereo unspecified) | – | 0.482
66 | Cc1ncc([N+](=O)[O-])n1CC(C)O (stereo unspecified) | inactive [at 114 µM] | –
67 | CCC(C(=O)NC(=O)NC(C)=O)c1ccccc1 (stereo unspecified) | inactive | –
68 | Cc1c(F)c(N2CCNC(C)C2)cc2c1c(=O)c(C(=O)O)cn2C1CC1 (stereo unspecified) | inactive | –
69 | CC(C(=O)O)c1ccc(C(=O)c2ccccc2)s1 (stereo unspecified) | – | -3.59
70 | Cc1cccc(C)c1NC(=O)CC12CCCN1CCC2 | inactive | –
71 | Cc1cc(O)c2c(O)c3c(O)cccc3cc2c1 | inactive | –
72 | N[C@@H](Cc1cc(I)c(Oc2ccc(O)c(I)c2)c(I)c1)C(=O)O | inactive | –
73 | CCCC(O)C(CC)CO (stereo unspecified) | inactive | –
74 | Nc1ccn(C[C@@H](CO)OCP(=O)(O)O)c(=O)n1 | inactive [at 0.573 µM] | –
75 | O=C(O)CNC(=O)c1ccccc1 | – | 0.51
76 | Cc1oc(=O)oc1COC(=O)[C@@H]1N2C(=O)[C@@H](NC(=O)[C@H](N)c3ccccc3)[C@H]2SC1(C)C | inactive | –
